Test results taken from PubChem BioAssay (NCATS).
Results filed as inconclusive are left out. A call without a number means that no potency is given here. Values without a mark were called inactive. Activity calls are given as the source filed them. The call rests on the fitted dose curve; in most records, active means well fitted curve in the direction sought with a large enough effect; inconclusive means small, poorly fitted or top-dose-only effect, or another doubt; inactive means no such curve, though single readings can be large; an effect the other way counts as inactive or inconclusive.

Legend:
[1] = molecular target: Rap guanine nucleotide exchange factor 3 (Homo sapiens) (UniProt O95398); experiment: Confirmatory qHTS for antagonist of cAMP-regulated guanine nucleotide exchange factor 3 (EPAC1) (AID 1645880); further: nearly all actives have a fitted effect of over 55% in size; further: potency means the concentration at half of the fitted maximal effect
Rap guanine nucleotide exchange factor 3 (Homo sapiens), sequence (O95398 whole entry, looked up): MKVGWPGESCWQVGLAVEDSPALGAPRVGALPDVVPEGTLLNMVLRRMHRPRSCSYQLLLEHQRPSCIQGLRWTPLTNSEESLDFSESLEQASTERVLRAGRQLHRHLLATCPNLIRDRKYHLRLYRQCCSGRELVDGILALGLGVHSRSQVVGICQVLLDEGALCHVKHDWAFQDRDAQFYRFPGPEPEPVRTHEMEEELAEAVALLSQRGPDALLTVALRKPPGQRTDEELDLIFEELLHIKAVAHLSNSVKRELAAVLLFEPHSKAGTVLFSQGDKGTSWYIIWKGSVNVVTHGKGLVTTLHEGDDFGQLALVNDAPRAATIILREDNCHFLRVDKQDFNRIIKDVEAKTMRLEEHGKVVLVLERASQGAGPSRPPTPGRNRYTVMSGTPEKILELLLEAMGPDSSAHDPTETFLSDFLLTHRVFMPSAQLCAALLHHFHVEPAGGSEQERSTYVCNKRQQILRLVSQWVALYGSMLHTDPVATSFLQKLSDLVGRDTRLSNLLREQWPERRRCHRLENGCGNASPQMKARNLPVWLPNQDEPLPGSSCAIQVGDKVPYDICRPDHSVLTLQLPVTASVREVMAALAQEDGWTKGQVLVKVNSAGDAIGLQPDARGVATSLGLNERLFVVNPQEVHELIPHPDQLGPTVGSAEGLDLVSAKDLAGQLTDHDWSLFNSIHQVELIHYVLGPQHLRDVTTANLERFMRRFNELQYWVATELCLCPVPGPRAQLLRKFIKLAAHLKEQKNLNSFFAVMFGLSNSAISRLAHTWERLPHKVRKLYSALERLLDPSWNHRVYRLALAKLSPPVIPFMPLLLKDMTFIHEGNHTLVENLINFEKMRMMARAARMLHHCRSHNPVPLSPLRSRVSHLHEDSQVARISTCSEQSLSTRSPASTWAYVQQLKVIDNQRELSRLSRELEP
Outline: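 Nucleotide exchange uses 100 nM EPAC1, 250 nM RAP1B-BODIPY-GDP and 50 uM GDP, with compounds in a concentration-titration series. After 5 min at room temperature, fluorescence (480 nm ex/540 nm em) is read every 5 min for 30 min. Data are normalized to control ATA and DMSO.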

[2] = molecular target: Rap guanine nucleotide exchange factor 3 (Homo sapiens) (UniProt O95398); experiment: Confirmatory qHTS for agonist of cAMP-regulated guanine nucleotide exchange factor 3 (EPAC1) (AID 1645881);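 further: EPAC1 catalysed release of BODIPY-GDP from Rap1B seen as fluorescence loss; nearly all actives have a fitted effect of over 75% in size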
[3] = molecular target: Rap guanine nucleotide exchange factor 4 (Homo sapiens) (UniProt Q8WZA2); experiment: Confirmatory qHTS for agonist of cAMP-regulated guanine nucleotide exchange factor 4 (EPAC2) (AID 1645884);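 further: nucleotide exchange releases bodipy-GDP from Rap1 and this lowers its fluorescence; nearly all actives have a fitted effect of over 65% in size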
Rap guanine nucleotide exchange factor 4 (Homo sapiens), sequence (Q8WZA2 whole entry, looked up): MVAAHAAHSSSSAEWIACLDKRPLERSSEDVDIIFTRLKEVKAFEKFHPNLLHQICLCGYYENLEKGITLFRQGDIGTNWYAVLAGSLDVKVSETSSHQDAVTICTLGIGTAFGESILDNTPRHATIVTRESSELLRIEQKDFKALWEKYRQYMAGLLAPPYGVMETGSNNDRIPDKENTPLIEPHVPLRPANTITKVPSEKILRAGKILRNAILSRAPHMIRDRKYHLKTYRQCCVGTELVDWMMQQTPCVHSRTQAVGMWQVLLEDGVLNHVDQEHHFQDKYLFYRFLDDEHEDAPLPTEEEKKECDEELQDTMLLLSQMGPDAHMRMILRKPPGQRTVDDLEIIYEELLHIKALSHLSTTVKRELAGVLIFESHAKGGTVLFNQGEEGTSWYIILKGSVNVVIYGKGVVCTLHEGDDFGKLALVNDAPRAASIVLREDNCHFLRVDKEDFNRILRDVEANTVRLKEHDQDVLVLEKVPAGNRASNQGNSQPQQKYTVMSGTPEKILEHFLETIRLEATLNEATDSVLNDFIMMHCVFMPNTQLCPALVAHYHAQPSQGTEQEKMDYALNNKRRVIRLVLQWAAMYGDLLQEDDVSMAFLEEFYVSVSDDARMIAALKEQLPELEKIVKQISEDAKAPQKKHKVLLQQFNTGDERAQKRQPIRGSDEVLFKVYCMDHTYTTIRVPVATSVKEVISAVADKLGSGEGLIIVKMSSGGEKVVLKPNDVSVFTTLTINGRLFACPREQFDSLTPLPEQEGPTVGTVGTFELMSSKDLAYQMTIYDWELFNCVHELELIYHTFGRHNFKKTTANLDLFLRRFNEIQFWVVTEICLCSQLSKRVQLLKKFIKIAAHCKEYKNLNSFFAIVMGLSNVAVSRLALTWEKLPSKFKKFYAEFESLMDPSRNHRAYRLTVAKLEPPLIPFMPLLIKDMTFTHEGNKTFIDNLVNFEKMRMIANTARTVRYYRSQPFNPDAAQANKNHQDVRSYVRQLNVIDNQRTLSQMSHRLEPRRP

[4] = molecular target: Rap guanine nucleotide exchange factor 4 (Homo sapiens) (UniProt Q8WZA2); experiment: Confirmatory qHTS for antagonist of cAMP-regulated guanine nucleotide exchange factor 4 (EPAC2) (AID 1645885); further: nearly all actives have a fitted effect of over 25% in size; further: potency means the concentration at half of the fitted maximal effect
[5] = molecular target: Rap guanine nucleotide exchange factor 3 (Homo sapiens) (UniProt O95398); experiment: Counterscreen qHTS for antagonist of cAMP-regulated guanine nucleotide exchange factor 3 (EPAC1) (AID 1645888);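 further: fluorescence loss as bound BODIPY-GDP is released from Rap1B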
Outline: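 Rap1B-BODIPY-GDP 250 nM + GDP 50 uM; cpds 7-pt, final 9.74 nM–152 uM (activator mode) or from 7.32 nM upwards (inhibitor mode); RT; FI 480/540 nm at 5 and 30 min, then ± cAMP, reread.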

Row | SMILES | Potency [1] | Potency [2] | Potency [3] | Potency [4] | Potency [5] | activation [3] | activity change, negative = inhibition [5] | outcome [4]
1 | CCCN(CCC)Cc1cc(=O)oc2cc(C)cc(C)c12 | inactive | inactive | inactive | 12 µM (active) | inactive |  |  | 
2 | NC(=O)c1cc2ccccc2o/c1=N\NC(=O)c1ccncc1 | inactive | inactive |  | inactive |  | 1.92% [at 17.1 µM, percent relative to cAMP agonist control] | -2.29% [at 30.8 µM] | 
3 | O=C(CCN1C(=O)S/C(=C\c2ccccc2)C1=O)Nc1ccc(S(=O)(=O)Nc2nccs2)cc1 | 39.8 µM (active) | inactive |  | inactive |  | 1.67% [at 17.1 µM, percent relative to cAMP agonist control] | -0.356% [at 30.8 µM] | 
4 | CN(c1ncnc2onc(-c3cccc(Cl)c3)c12)C1CCCCC1 | inactive | inactive | inactive |  | inactive |  |  | inactive [at 12.7 µM]
5 | COc1ccc(OC)c(/C=C2\SC(=S)N(NS(=O)(=O)c3ccc(C)cc3)C2=O)c1 | 30.1 µM (active) | inactive | inactive | 47.8 µM (active) | inactive |  |  | 
6 | CCOc1ccccc1NC1c2ccccc2C(=O)N1Cc1ccco1 (stereo not given) | inactive | inactive | inactive | inactive | inactive |  |  | 
7 | O=C(NCc1ccco1)c1c[nH]c2ccc(S(=O)(=O)N3CCOCC3)cc2c1=O | inactive | inactive |  | inactive |  | 7.59% [at 17.1 µM, percent relative to cAMP agonist control] | 1.66% [at 30.8 µM] | 
8 | CCOc1cc(CNc2ccc(O)cc2)cc(Br)c1OCc1ccccc1 | 75.7 µM (active) | inactive | inactive |  | inactive |  |  | inactive [at 12.7 µM]
9 | Cc1ccc(C)c(N(C)C(=O)c2cn(C)c(=O)c3ccccc23)c1 | inactive | inactive | inactive | inactive | inactive |  |  | 
10 | NC(=O)COC(=O)/C=C/c1ccc2ccccc2n1 | inactive | inactive | inactive | inactive | inactive |  |  | 
11 | COC(=O)c1ccc(CNC(=O)/C=C/[C@H]2O[C@@H](n3cc(C)c(=O)[nH]c3=O)C[C@@H]2O)cc1 | inactive | inactive | inactive | inactive | inactive |  |  | 
12 | CCc1ccc(/C=C2/SC(=S)N(CCCC(=O)Nc3ccccc3C(=O)O)C2=O)cc1 | 75.7 µM (active) | inactive | inactive | inactive | inactive |  |  | 
13 | CC/C(=N/NC(=O)c1ccc2c(c1)OCO2)c1ccccc1O | 15.1 µM (active) | inactive | inactive | inactive | inactive |  |  | 
14 | COC(=O)c1cc2oc(C)cc2n1Cc1cccc(Cl)c1 | inactive | inactive | inactive | inactive | inactive |  |  | 
15 | C=CCOc1ccc(/C=C2\SC(=S)N(C(C(=O)O)c3ccccc3)C2=O)cc1 (stereo not given) | 31.6 µM (active) | inactive |  | inactive |  | 3.84% [at 17.1 µM, percent relative to cAMP agonist control] | -23.9% [at 30.8 µM] | 
16 | Cc1ccc(-c2nc3ccc(Br)cn3c2Cc2ccccc2C(F)(F)F)cc1 | 84.9 µM (active) | inactive | inactive | 47.8 µM (active) | inactive |  |  | 
17 | COc1cccc(CN2C(=O)C3(SCC(=O)N3c3ccc(F)cc3)c3ccccc32)c1 (stereo not given) | inactive | inactive | inactive | inactive | inactive |  |  | 
18 | CN(C)C(=O)c1cccc(-c2cnc3c(NC=O)cc(-c4ccc(F)cc4)cn23)c1 | inactive | inactive | inactive | inactive | inactive |  |  | 
19 | CCN(CC)S(=O)(=O)c1cccc(-c2nnc(SCC(N)=O)n2C)c1 | inactive | inactive | inactive | inactive | inactive |  |  | 
20 | COCOCCn1cc(CN2CCS(=O)(=O)N(Cc3ccc(-c4ccc(C)cc4)cc3)C(CC(C)C)C2=O)nn1 (stereo not given) | inactive | inactive |  | inactive |  | 9.16% [at 17.1 µM, percent relative to cAMP agonist control] | 15.6% [at 30.8 µM] | 
21 | Cc1ccc(-n2c(SCC(=O)N/N=C/c3ccccc3C(=O)O)nnc2-c2ccc(Cl)cc2)cc1 | inactive | inactive | inactive | inactive | inactive |  |  | 
22 | COc1cc2c(-c3ccc4c(c3)OCO4)c(-c3ccsc3)oc(=O)c2cc1OC | inactive | inactive |  | inactive |  | 13.2% [at 17.1 µM, percent relative to cAMP agonist control] | 10.4% [at 30.8 µM] | 
23 | OC(c1ccc(Cl)c(Cl)c1)c1ncc(-c2ccc(Cl)cc2)[nH]1 (stereo not given) | inactive | inactive |  | inactive |  | -3.18% [at 17.1 µM, percent relative to cAMP agonist control] | -2.17% [at 30.8 µM] | 
24 | O=C(Nc1cccc(Cl)c1)N(Cc1nc2ccccc2c(=O)[nH]1)Cc1cccs1 | inactive | inactive |  | inactive |  | 5.3% [at 17.1 µM, percent relative to cAMP agonist control] | 2.45% [at 30.8 µM] | 

Row | SMILES | Potency [1] | Potency [2] | Potency [3] | Potency [4] | Potency [5] | activation [3] | activity change, negative = inhibition [5] | outcome [4]
25 | CCOC(=O)c1[nH]c(C)c(C(=O)NC(C)(C)C)c1C | inactive | inactive | inactive | inactive | inactive |  |  | 
26 | Cc1ccc(NC(=O)CN(C)C(=O)COC(=O)C2=COCCO2)cc1 | inactive | inactive |  | inactive |  | 6.32% [at 17.1 µM, percent relative to cAMP agonist control] | -1.81% [at 30.8 µM] | 
27 | Cc1ccc(C)c(-n2c3nc(=O)[nH]c(=O)c-3cc3cc([N+](=O)[O-])ccc32)c1 | 47.8 µM (active) | inactive | inactive | inactive | inactive |  |  | 
28 | COc1ccc(S(=O)(=O)N2CCOC23CCN(S(=O)(=O)c2cc(F)ccc2F)CC3)cc1 | inactive | inactive |  | inactive |  | 4.71% [at 17.1 µM, percent relative to cAMP agonist control] | -8.89% [at 30.8 µM] | 
29 | Cc1c(C(=O)NCCO)sc2nc3n(c(=O)c12)CCC3 | inactive | inactive | inactive | inactive | inactive |  |  | 
30 | O=C(c1ccco1)N(Cc1ccc([N+](=O)[O-])cc1)c1ccc(Cl)cc1 | inactive | inactive | inactive | inactive | inactive |  |  | 
31 | O=C1CSC2(C(=O)N(Cc3ccccc3F)c3ccccc32)N1c1ccc(F)cc1 (stereo not given) | inactive | inactive | inactive |  | inactive |  |  | inactive [at 12.7 µM]
32 | CCC(C)N(C(=O)COC(=O)C1CCN(S(=O)(=O)c2ccc(C)c(C)c2)CC1)C1CCS(=O)(=O)C1 (stereo not given) | inactive | inactive | inactive | inactive | inactive |  |  | 
33 | O=C(c1ccco1)N(Cc1cccc([N+](=O)[O-])c1)c1ccc(Br)cc1 | inactive | inactive | inactive | inactive | inactive |  |  | 
34 | Cc1nc2sc(C(c3cccs3)N3CCN(c4ccccc4)CC3)c(O)n2n1 (stereo not given) | inactive | inactive | inactive | inactive | inactive |  |  | 
35 | COc1cccc(C(=O)C2=NN(C(C)=O)CC2c2ccco2)c1 (stereo not given) | inactive | inactive | inactive | inactive | inactive |  |  | 
36 | Cc1ccc2nc(NC(=O)CSc3nc(=O)n(CCCN(C)C)c4c3CCC4)sc2c1 | inactive | inactive |  | inactive |  | 2.81% [at 17.1 µM, percent relative to cAMP agonist control] | -5.22% [at 30.8 µM] | 
37 | CCOC(=O)c1ccc(N2C(=O)c3n[nH]c(-c4ccco4)c3C2c2ccccc2OC)cc1 (stereo not given) | 75.7 µM (active) | inactive | inactive | inactive | inactive |  |  | 
38 | CCC(=O)N1N=C(c2cccs2)CC1c1ccc(OC)cc1 (stereo not given) | inactive | inactive | inactive | inactive | inactive |  |  | 
39 | CC(=O)C1=C(O)C(=O)N(c2cccc(Br)c2)C1c1ccc(Br)cc1 (stereo not given) | 37.9 µM (active) | inactive | inactive | inactive | inactive |  |  | 
40 | Cc1ccc(S(=O)(=O)Nc2cc(=O)[nH]c(SCC(=O)Nc3cccc(C)c3)n2)cc1 | inactive | inactive |  | inactive |  | 4.73% [at 17.1 µM, percent relative to cAMP agonist control] | -4.46% [at 30.8 µM] | 
41 | Cc1ccc(-n2nc(C(=O)N(C)c3ccc(C)c(C)c3)c3c4ccccc4n(C)c3c2=O)cc1 | inactive | inactive | inactive |  | inactive |  |  | inactive [at 12.7 µM]
42 | O=C1NN(c2cccc(Br)c2)C(=O)/C1=C/c1ccc(-c2cc([N+](=O)[O-])ccc2O)o1 | 16.9 µM (active) | inactive | inactive | inactive | inactive |  |  | 
43 | C[C@H](c1ccccc1)N1C[C@@H](COCc2ccccc2)Oc2cc(N3CC[C@@H](O)C3)ccc2S1(=O)=O | inactive | inactive | inactive | inactive | inactive |  |  | 
44 | C#CC(c1ccccc1)(c1ccccc1)n1ccnc1 | inactive | inactive | inactive | inactive | inactive |  |  | 
45 | CCCCNC(=O)NC12CC3CC(CC(C3)C1)C2 | inactive | inactive | inactive | inactive | inactive |  |  | 
46 | COC(=O)c1cc(NC(=O)CC2C(=O)OCCN2Cc2ccccc2)cc(C(=O)OC)c1 (stereo not given) | inactive | inactive | inactive | inactive | inactive |  |  | 
47 | O=C(NCC(c1ccco1)N1CCN(c2ccccc2F)CC1)c1cccs1 (stereo not given) | inactive | inactive |  | inactive |  | 5.11% [at 17.1 µM, percent relative to cAMP agonist control] | 6.53% [at 30.8 µM] | 
